“And” between values parts separate entries of the source, which are not always exact repeats. Identical values can stand only once. Inconclusive results are not listed. The source made the active and inactive calls. Unless noted, the call rests on the fitted dose curve.
Assays:
[1] = biological target: Mitogen-activated protein kinase 10 (Mus musculus) (UniProt Q61831); assay: JNK3 AlphaScreen Assay (AID 530; active means well fitted curve in either direction with a large enough effect, not every such curve was filed as active;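 further: kinase came from lysate of stimulated human HepG2 cells; signal reports phosphorylation of biotinylated GST-cJun 1-79 at Ser73 with 10 µM ATP; series mostly up to about 57 µM; on the % scale 0 is the no-effect control and ±100 the full control effect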)
Outline: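 JNK3 came from HepG2 lysates pre-activated with IL-1beta and TNF-alpha and phosphorylated biotinylated GST-cJun (1-79) at 10 uM ATP, pH 7.6, room temperature. Compounds were titrated. AlphaScreen signal used anti-phospho-cJun (Ser73) antibody.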

[2] = biological target: Cytochrome P450 3A4 (Homo sapiens) (UniProt P08684); assay: qHTS Assay for Inhibitors and Substrates of Cytochrome P450 3A4 (AID 884; active means well fitted curve in the direction sought with a large enough effect; an effect the other way counts as inactive or inconclusive; further: nearly all actives have a fitted effect of over 50% in size; further: potency means the concentration at half of the fitted maximal effect; on activity change, negative = inhibition: series mostly up to about 57 µM; on the % scale 0 is the no-effect control and ±100 the full control effect)
Outline: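 20 nM human CYP3A4 with 25 uM Luciferin-PPXE (at KM) in 200 mM KPO4, preincubated 10 min with compound; NADPH regeneration started a 60 min RT reaction. Luciferin detected by luminescence, normalized to 57 uM ketoconazole as full inhibition.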

[3] = MultiTox-Fluor Cytotoxicity Assay - LYMP1-001 - Live Cells (AID 947; active means well fitted curve in the direction sought with a large enough effect; an effect the other way counts as inactive or inconclusive;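 further: 0% = DMSO only and full inhibition = tetraoctylammonium bromide control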)
[4] = MultiTox-Fluor Cytotoxicity Assay - LYMP1-002 - Dead Cells (AID 960; active means well fitted curve in the direction sought with a large enough effect; an effect the other way counts as inactive or inconclusive;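 further: 0% = DMSO and 100% = tetraoctylammonium bromide; nearly all actives have a fitted effect of over 60% in size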)
Outline: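 Acute cytotoxicity in a human lymphoblastoid line is scored as rising dead-cell protease signal after 16 hr exposure at 37 C, measured fluorometrically (485/520).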

[5] = Cell Viability - LYMP2-004 (AID 966; active means well fitted curve in the direction sought with a large enough effect; an effect the other way counts as inactive or inconclusive;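 further: plate controls were DMSO only for no effect and tetraoctylammonium bromide control for full effect; nearly all actives have a fitted effect of over 65% in size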)
Outline: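 Acute toxicity is scored as a concentration-dependent drop in intracellular ATP, quantified by luciferase luminescence, in human lymphoblastoid cells exposed to compound for 24 hr. AC50 derives from Hill-equation modelling.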

[6] = biological target: Estrogen receptor (Homo sapiens) (UniProt P03372); assay: qHTS assay for small molecule antagonists of estrogen receptor alpha signaling (AID 588513; active means well fitted curve in the direction sought with a large enough effect in the signal ratio, with a control signal flat, not every such curve was filed as active; the % refers to the signal ratio; further: on the % scale 0 is the no-effect control and ±100 the full control effect)
Outline: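 ER-alpha-UAS-bla GripTite HEK 293 cells in 2% charcoal/dextran-treated FBS medium; compounds titrated (1:2, duplicate), then stimulated with 0.5 nM 17-beta-estradiol for 18 h at 37C. CCF4 beta-lactamase fluorescence; Hill-fit IC50 and efficacy.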

[7] = biological target: Glucocorticoid receptor (Homo sapiens) (UniProt P04150); assay: qHTS assay for small molecule agonists of glucocorticoid receptor signaling (AID 588532; active means well fitted curve in the direction sought with a large enough effect in the signal ratio, with a control signal flat; the % refers to the signal ratio;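 further: 100% = dexamethasone at 0.1 µM and 0% = DMSO only wells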); conditions: HeLa MMTV-bla, beta-lactamase ratio, agonist, 18 h; stronger effect = higher value; percent of dexamethasone control, DMSO zero
Outline: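 Stimulation of a glucocorticoid response element-driven beta-lactamase gene was measured in HeLa cells. Responses were scaled between DMSO basal and 0.1 uM dexamethasone, then fitted for half-maximal stimulation.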

[8] = biological target: Peroxisome proliferator-activated receptor gamma (Homo sapiens) (UniProt P37231); assay: qHTS assay for small molecule agonists of peroxisome proliferator-activated receptor gamma signaling (AID 588536; active means well fitted curve in the direction sought with a large enough effect in the signal ratio, with a control signal flat, not every such curve was filed as active; the % refers to the signal ratio;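 further: 0% = DMSO basal wells and 100% = rosiglitazone at 2 µM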)
Outline: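 PPAR-gamma-UAS-bla HEK293 cells in medium with 1% charcoal/dextran-treated FBS were exposed to compounds for 16 h at 37 C. Beta-lactamase activity was read with CCF4 substrate (405 nm excitation, 460/530 nm emission).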

[9] = biological target: Vitamin D3 receptor (Homo sapiens) (UniProt P11473); assay: qHTS assay for small molecule agonists of vitamin D receptor signaling (AID 588543);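 further: 0% = DMSO basal and 100% = reference agonist control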
Outline: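 VDR-UAS-bla HEK293T cells, 2000/well, 2% charcoal-stripped FBS; compound titration 16 h at 37 C; CCF4 beta-lactamase ratio read. Normalized to 50 nM 1-alpha,25-dihydroxyvitamin D3 (100%) and DMSO; Hill fit gives EC50, efficacy.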

[10] = qHTS assay for small molecule agonists of retinoid X receptor alpha signaling (AID 588544); conditions: HEK293T RXRa-UAS-bla, beta-lactamase reporter, 18 h; 530 nm emission;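 on activation: 0% = DMSO basal wells and 100% = reference agonist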
[11] = biological target: Retinoic acid receptor RXR-alpha (Homo sapiens) (UniProt P19793); assay: as above
[12] = biological target: Thyroid hormone receptor beta (Homo sapiens) (UniProt P10828); assay: qHTS assay for small molecule antagonists of thyroid hormone receptor beta signaling (AID 588547; active means well fitted inhibition curve with a large enough effect in the signal ratio, with a control signal flat, not every such curve was filed as active; the % refers to the signal ratio;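 further: cells stimulated with 0.4 nM T3 agonist during compound exposure; series mostly up to about 77 µM; on the % scale 0 is the no-effect control and ±100 the full control effect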); conditions: TR-UAS-bla HEK293, beta-lactamase ratio, antagonist mode, 18 h
Outline: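 TR-UAS-bla GripTite HEK293 cells in 2% charcoal/dextran FBS medium were preincubated 4 h at 37 C, given compound (0.59 nM to 92 uM) plus 0.4 nM T3 (final) for 18 h, then CCF4 for 2 h at RT; Hill fit gave IC50.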

[13] = biological target: Voltage-gated inwardly rectifying potassium channel KCNH2 (Homo sapiens) (UniProt Q12809); assay: qHTS Assay for Small Molecule Inhibitors of the Human hERG Channel Activity (AID 588834; active means well fitted curve in the direction sought with a large enough effect; an effect the other way counts as inactive or inconclusive;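 further: top concentration of the series differs between compounds; on the % scale 0 is the no-effect control and ±100 the full control effect; lower thallium flux fluorescence means stronger hERG block; nearly all actives have a fitted effect of over 50% in size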)
Outline: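 U2OS cells BacMam-transduced with hERG, 2000 cells/well, compound ~10 min at 37 °C before stimulation buffer. FluxOR thallium flux fluorescence read kinetically on FDSS; decrease indicates block; AC50 from Hill fits.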

[14] = qHTS assay for small molecule activators of the p53 signaling pathway (AID 651743; active means well fitted activation curve with a large enough effect in the signal ratio, not every such curve was filed as active; the % refers to the signal ratio; further: series mostly up to about 92 µM; % of control where 0% means no effect); conditions: HCT-116 p53RE-bla, beta-lactamase FRET ratio, 16 h; activation: stronger effect = higher value
Outline: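 p53RE-bla HCT-116 cells with a stably integrated beta-lactamase reporter under p53 response elements were plated, rested 5 hours at 37 C/5% CO2, then exposed to compounds in DMSO for 16 hours at 37 C. LiveBLAzer B/G FRET substrate was read after 2 hours at room temperature.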

[15] = qHTS assay for small molecule disruptors of the mitochondrial membrane potential - 1 hr assay (AID 651754); further: nearly all actives have a fitted effect of over 35% in size; further: potency means the concentration at half of the fitted maximal effect
Outline: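 Steps: seed HepG2 cells and let attach overnight; pin-transfer compound or vehicle; incubate 1 hr at 37C; add Mito-MPS dye for 30 min; read two-channel fluorescence for monomer and aggregate forms.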

[16] = qHTS assay for small molecule disruptors of the mitochondrial membrane potential - 5 hr assay (AID 651755); further: nearly all actives have a fitted effect of over 40% in size; further: potency means the concentration at half of the fitted maximal effect
Outline: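 HepG2 cells, attached overnight at 37C, were exposed to compound or DMSO for 5 hr at 37C, 5% CO2. Mito-MPS dye was then added for 30 min, and fluorescence read at 490/535 nm (monomers) and 540/590 nm (aggregates).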

[17] = biological target: Tumor necrosis factor (Homo sapiens) (UniProt P01375); assay: qHTS assay to identify small molecules that stimulate Tumor Necrosis Factor-alpha (TNF-alpha) secretion (AID 651757; active means well fitted curve in the direction sought with a large enough effect in the signal ratio; the % refers to the signal ratio; further: 0% is about no effect)
Outline: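 Secreted TNF-alpha from compound-treated THP-1 cells (17 hrs, 37 C) was quantified with a homogeneous time-resolved fluorescence antibody assay.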

[18] = qHTS assay for small molecule antagonists of the retinoid-related orphan receptor gamma (ROR-gamma) signaling pathway - cell viability counter screen (AID 720652; active means well fitted curve in the direction sought with a large enough effect in the repeat runs; an effect the other way counts as inactive or inconclusive;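 further: compound exposure lasted 16 hr before ATP read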; further: potency means the concentration at half of the fitted maximal effect)
Outline: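 Cytotoxicity is quantified via intracellular ATP (CellTiter-Glo luminescence) in doxycycline-induced CHO ROR response element-luciferase reporter cells treated with compound for 16 hr at 37 C, 5% CO2.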

[19] = qHTS assay for small molecule activators of the human pregnane X receptor (PXR) signaling pathway (AID 720659; call rule not given here; further: 0% is about no effect)
[20] = biological target: Nuclear receptor subfamily 1 group I member 2 (Rattus norvegicus) (UniProt Q9R1A7); assay: qHTS assay for small molecule activators of the rat pregnane X receptor (rPXR) signaling pathway (AID 651751; call rule not given here; further: 0% is about no effect); conditions: rPXR reporter cells, luciferase (One-Glo), 24 h
Sequence of Nuclear receptor subfamily 1 group I member 2 (Rattus norvegicus) (Q9R1A7 whole entry, looked up): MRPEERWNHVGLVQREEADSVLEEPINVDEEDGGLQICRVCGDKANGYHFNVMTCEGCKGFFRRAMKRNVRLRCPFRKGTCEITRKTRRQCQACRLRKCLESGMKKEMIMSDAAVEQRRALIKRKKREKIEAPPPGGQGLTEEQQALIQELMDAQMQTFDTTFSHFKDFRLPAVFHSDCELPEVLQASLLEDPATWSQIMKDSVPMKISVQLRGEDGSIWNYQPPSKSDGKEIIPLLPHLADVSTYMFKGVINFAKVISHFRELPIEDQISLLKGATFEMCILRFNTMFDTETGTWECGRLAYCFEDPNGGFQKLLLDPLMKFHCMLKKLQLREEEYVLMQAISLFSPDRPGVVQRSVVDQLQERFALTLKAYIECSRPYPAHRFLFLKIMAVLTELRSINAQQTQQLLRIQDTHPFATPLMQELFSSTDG

Sequence of Cytochrome P450 3A4 (Homo sapiens) (P08684 whole entry, looked up): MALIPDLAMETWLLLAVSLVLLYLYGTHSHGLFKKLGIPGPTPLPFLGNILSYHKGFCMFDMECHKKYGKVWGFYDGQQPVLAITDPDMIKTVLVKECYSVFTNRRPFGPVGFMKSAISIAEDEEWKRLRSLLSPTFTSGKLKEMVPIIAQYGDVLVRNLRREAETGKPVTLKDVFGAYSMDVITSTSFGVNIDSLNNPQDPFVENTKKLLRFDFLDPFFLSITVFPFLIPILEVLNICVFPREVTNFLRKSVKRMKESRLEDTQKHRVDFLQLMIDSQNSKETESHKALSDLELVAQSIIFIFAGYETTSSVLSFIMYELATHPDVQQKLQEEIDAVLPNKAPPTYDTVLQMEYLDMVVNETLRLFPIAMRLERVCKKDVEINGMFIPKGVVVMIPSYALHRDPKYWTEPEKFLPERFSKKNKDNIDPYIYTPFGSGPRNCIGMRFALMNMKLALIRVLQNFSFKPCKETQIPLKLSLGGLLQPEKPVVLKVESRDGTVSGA
Sequence of Retinoic acid receptor RXR-alpha (Homo sapiens) (P19793 whole entry, looked up): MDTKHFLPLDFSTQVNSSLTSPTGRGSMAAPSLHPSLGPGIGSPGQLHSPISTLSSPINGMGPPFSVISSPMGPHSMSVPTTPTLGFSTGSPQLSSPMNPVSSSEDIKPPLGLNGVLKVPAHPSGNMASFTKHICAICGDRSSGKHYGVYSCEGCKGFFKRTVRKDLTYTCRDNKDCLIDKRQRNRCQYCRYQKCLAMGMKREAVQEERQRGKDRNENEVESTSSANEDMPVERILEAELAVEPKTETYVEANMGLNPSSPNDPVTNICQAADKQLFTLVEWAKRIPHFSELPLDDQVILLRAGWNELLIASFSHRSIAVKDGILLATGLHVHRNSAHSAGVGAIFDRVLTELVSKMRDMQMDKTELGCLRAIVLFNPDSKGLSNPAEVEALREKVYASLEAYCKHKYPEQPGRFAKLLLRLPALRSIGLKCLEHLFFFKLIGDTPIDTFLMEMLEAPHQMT
Sequence of Estrogen receptor (Homo sapiens) (P03372 whole entry, looked up): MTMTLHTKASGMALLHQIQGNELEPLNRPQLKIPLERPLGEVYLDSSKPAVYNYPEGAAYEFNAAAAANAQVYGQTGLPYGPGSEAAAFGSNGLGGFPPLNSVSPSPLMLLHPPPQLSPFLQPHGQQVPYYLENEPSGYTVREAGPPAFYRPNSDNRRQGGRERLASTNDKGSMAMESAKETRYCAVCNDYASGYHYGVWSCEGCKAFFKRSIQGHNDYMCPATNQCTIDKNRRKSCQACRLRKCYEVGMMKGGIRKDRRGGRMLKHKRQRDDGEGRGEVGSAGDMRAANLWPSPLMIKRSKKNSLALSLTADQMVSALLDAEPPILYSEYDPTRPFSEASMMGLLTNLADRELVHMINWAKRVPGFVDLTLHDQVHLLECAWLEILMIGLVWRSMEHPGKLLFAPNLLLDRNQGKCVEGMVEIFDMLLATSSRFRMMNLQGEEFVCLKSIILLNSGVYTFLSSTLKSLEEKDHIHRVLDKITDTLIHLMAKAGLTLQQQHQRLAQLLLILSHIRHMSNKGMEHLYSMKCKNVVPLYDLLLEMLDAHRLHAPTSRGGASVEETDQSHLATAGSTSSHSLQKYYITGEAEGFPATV
Sequence of Glucocorticoid receptor (Homo sapiens) (P04150 whole entry, looked up): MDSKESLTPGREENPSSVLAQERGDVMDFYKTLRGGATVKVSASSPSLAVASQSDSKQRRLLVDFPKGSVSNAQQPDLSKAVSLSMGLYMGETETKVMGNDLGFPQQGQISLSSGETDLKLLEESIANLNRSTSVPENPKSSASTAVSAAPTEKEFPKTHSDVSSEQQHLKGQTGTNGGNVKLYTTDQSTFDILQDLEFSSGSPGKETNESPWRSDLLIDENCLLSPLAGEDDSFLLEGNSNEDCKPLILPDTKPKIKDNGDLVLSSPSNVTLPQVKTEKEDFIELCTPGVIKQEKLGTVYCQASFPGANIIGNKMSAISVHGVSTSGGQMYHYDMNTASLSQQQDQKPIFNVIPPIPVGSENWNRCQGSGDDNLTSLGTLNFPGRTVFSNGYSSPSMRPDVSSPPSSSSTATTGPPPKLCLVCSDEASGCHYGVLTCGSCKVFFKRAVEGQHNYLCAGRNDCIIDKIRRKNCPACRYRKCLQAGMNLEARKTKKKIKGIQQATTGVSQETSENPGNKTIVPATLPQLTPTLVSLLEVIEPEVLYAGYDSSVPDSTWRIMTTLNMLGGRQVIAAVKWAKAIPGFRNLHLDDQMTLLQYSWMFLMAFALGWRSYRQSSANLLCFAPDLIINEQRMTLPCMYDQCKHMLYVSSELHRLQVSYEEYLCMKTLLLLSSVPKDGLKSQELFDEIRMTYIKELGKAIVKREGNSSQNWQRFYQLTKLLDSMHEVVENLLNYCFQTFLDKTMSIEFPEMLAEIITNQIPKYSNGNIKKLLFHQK
Sequence of Voltage-gated inwardly rectifying potassium channel KCNH2 (Homo sapiens) (Q12809 whole entry, looked up): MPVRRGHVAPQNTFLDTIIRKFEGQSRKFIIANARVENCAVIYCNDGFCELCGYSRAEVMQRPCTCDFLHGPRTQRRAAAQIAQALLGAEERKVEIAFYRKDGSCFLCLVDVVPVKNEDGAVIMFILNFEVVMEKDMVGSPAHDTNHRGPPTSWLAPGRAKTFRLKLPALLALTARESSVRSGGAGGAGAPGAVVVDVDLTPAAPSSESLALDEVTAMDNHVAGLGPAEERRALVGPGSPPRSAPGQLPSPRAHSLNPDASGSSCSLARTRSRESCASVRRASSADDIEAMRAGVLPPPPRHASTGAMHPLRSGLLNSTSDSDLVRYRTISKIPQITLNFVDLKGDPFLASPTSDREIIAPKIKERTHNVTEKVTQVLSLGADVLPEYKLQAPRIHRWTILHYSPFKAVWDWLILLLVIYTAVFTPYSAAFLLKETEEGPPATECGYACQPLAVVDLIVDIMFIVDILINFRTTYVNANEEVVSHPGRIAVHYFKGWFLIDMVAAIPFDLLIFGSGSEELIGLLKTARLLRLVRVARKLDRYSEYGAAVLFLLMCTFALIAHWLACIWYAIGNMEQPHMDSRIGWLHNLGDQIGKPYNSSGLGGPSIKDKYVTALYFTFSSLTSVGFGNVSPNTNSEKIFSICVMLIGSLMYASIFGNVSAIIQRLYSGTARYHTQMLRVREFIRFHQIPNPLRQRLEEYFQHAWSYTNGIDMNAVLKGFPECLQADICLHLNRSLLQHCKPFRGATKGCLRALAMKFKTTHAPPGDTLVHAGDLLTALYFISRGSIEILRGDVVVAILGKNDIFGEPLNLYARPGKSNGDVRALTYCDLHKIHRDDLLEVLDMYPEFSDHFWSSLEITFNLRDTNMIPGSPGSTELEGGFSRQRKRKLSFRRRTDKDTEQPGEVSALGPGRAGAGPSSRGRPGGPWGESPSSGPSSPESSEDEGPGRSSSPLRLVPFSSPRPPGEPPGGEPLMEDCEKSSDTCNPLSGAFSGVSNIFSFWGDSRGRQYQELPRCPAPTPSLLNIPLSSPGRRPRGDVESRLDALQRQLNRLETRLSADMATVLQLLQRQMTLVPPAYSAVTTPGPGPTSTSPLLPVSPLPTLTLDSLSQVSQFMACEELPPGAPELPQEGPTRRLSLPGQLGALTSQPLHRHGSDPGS
Sequence of Peroxisome proliferator-activated receptor gamma (Homo sapiens) (P37231 whole entry, looked up): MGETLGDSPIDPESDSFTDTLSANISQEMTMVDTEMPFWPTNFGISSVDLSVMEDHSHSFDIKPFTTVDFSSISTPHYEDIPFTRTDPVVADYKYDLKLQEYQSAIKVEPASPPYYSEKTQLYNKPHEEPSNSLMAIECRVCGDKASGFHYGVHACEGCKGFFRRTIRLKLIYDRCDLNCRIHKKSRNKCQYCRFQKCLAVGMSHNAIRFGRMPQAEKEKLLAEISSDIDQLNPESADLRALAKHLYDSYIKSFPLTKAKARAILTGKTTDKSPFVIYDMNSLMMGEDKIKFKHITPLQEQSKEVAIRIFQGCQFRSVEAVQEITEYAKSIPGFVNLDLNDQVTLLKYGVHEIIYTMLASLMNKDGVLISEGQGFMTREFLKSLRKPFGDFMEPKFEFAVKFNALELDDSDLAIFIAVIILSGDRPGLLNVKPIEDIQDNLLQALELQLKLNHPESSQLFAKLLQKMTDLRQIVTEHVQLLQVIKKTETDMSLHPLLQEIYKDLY
Sequence of Vitamin D3 receptor (Homo sapiens) (P11473 whole entry, looked up): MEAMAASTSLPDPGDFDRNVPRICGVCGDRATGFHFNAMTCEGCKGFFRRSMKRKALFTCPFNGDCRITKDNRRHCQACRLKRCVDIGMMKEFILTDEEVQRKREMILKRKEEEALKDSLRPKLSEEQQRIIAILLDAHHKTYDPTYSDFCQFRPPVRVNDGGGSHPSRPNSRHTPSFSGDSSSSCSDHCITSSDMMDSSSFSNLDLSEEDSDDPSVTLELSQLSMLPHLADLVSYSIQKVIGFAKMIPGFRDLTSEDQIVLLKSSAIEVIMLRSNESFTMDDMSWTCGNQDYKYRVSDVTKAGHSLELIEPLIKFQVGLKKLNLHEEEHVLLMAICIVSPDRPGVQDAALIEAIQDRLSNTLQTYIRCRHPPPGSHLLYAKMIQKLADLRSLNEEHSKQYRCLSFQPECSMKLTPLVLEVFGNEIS

CCCCOCCO
inactive: Potency [1] | Potency [2] | Potency [3] | Potency [4] | Potency [5] | Potency [6] | activation [7] -3.83% and -1.18% | outcome [8] | outcome [9] | outcome [11] | activity change % (negative = inhibition) [12] -4.64% and -15.2% | Potency [13] | activation [14] -0.263% and -0.796% and -1.77% | Potency [15] | Potency [16] | outcome [17] | Potency [18] | outcome [19]
-6.03% and -11.6% and -17.6%: max response [10]

CC1(C)CC(N=C=O)CC(C)(CN=C=O)C1 (centres undefined)
inactive: Potency [1] | Potency [3] | Potency [5] | Potency [6] | outcome [8] | outcome [9] | outcome [11] | activity change % (negative = inhibition) [12] 2.27% and 3.24% | Potency [13] | activation [14] 0.263% and 0.482% | Potency [15] | Potency [16] | outcome [17] | Potency [18] | max response [20] 1.05% and -0.823% | outcome [19]
0.0281% and -13.4%: max response [10]

Nc1ccc(Cl)cc1Cl
inactive: Potency [1] | Potency [3] | Potency [4] | Potency [5] | Potency [6] | activation [7] -1.05% and -10.1% | outcome [8] | outcome [11] | activity change % (negative = inhibition) [12] -5.09% and -14.9% | Potency [13] | activation [14] -2.62% and -5.11% | Potency [15] | Potency [16] | outcome [17] | Potency [18] | max response [20] 2.63% and 1.63% | outcome [19]
-10.9%: max response [10]

O=C1c2ccccc2C(=O)C1c1ccc2ccccc2n1
16.7%: max response [10]
active: Potency [2] 2510 nM | Potency [15] 944 nM | Potency [16] 1680 nM | Potency [18] 33500 nM
inactive: Potency [3] | Potency [4] | Potency [5] | Potency [6] | activation [7] -2.81% and -4.97% | outcome [8] | outcome [9] | outcome [11] | activity change % (negative = inhibition) [12] -15.6% | Potency [13] | activation [14] 5.56% and 14%

c1ccccc1
inactive: Potency [1] | Potency [2] | Potency [3] | Potency [4] | Potency [5] | Potency [6] | activation [7] -2.25% [middle of 4 runs] | outcome [8] | outcome [9] | activation [14] 0.891% [middle of 4 runs] | Potency [15] | Potency [16] | outcome [17]

CCCCC(CC)CN (centres undefined)
-5.69% and -12.2%: max response [10]
inactive: Potency [2] | Potency [3] | Potency [4] | Potency [5] | Potency [6] | activation [7] -3.51% and -4.52% | outcome [8] | outcome [9] | outcome [11] | activity change % (negative = inhibition) [12] 20% and -6.26% | Potency [13] | activation [14] -5.5% and 1.33% | Potency [15] | Potency [16] | outcome [17] | Potency [18] | max response [20] 1.98% and 0.48% | outcome [19]

CCO
inactive: Potency [1] | Potency [2] | Potency [3] | Potency [5] | Potency [6] | activation [7] -4.6% | outcome [8] | outcome [9] | outcome [11] | activity change % (negative = inhibition) [12] -1.42% | Potency [13] | activation [14] -1.86% | Potency [15] | Potency [16] | outcome [17] | Potency [18] | max response [20] 0.289% | outcome [19]
1.82%: max response [10]

O=C(O)c1ccc(O)cc1O
inactive: Potency [1] | Potency [2] | Potency [3] | Potency [4] | Potency [5] | activation [7] 0.41% and -0.627% | outcome [8] | outcome [9] | outcome [11] | activity change % (negative = inhibition) [12] 0.5% and 23.9% | Potency [13] | activation [14] -0.261% and 0.22% | Potency [15] | Potency [16] | outcome [17] | Potency [18] | max response [20] 10.9% and 2.3% | outcome [19]
-5.03% and -19.7%: max response [10]

Cc1ccc(N)c([N+](=O)[O-])c1
-17.4% and -9.33%: max response [10]
inactive: Potency [1] | Potency [2] | Potency [4] | Potency [5] | Potency [6] | activation [7] 2.77% and 13.2% | outcome [8] | outcome [9] | outcome [11] | activity change % (negative = inhibition) [12] -3.23% | Potency [13] | Potency [15] | Potency [16] | outcome [17] | Potency [18] | max response [20] -2.15% and -2.21%

COc1c2ccoc2cc2oc(=O)ccc12
inactive: Potency [1] | Potency [3] | Potency [4] | Potency [5] | Potency [6] | activation [7] 3.88% | outcome [9] | activity change % (negative = inhibition) [12] 16.2% | Potency [13] | activation [14] 6.05% | Potency [15] | Potency [16] | outcome [17] | Potency [18] | max response [20] 2.12% | outcome [19]

CN1CC[C@H](CN2c3ccccc3Sc3ccccc32)C1
inactive: activity change, negative = inhibition [1] 0.762% [at 11.4 µM]

— PubChem BioAssay (NCATS)
